# Records with an inconclusive call do not appear. A call without a number means that no potency is given here. Unmarked numbers belong to inactive results. Calls of active or inactive are those of the source. Unless noted, calls come from the whole dose curve.
# Experiment: qHTS assay to identify small molecule agonists of the NFkB signaling pathway - cell viability counter screen (AID 1159515); note: nearly all actives have a fitted effect of over 55% in size
# Details: NFkB-bla ME-180 viability, CellTiter-Glo luminescence, 5 h; series mostly up to 61 µM
# Summary of the method: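 5 hr compound treatment of NFkB-bla ME-180 cells (2,000/well, seeded overnight beforehand), followed by reporter substrate for 1.5 hr. CellTiter-Glo added afterward; luminescence after 30 min RT.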
SMILES,outcome,"activity, negative = cytotoxic"
CCOC(=O)COc1ccc2c(C)c(CCN(CC)CC)c(=O)oc2c1Cl,inactive,–
CCCCCCC(O)CO (centres undefined),inactive,–
NCC1CCC(C(=O)Oc2ccc(CCC(=O)O)cc2)CC1 (centres undefined),inactive,–
OCCC(F)(F)C(F)(F)C(F)(F)C(F)(F)C(F)(F)C(F)(F)F,inactive,–
CCOC(=O)CC(C(C)=O)C(C)=O,inactive,–
CCCCCCCCOCCC#N,inactive,–
CC(=O)OC/C=C(/C)CCC=C(C)C,inactive,–
CN(C)CCCN(C)C,–,0.193% [at 6.95 µM]
CCCC(=O)C(CC)Sc1ccoc1C (centres undefined),inactive,–
CCCCCCCCCCCBr,inactive,–
Clc1cc(Cl)c(Cl)c(Cl)c1Cl,inactive,–
CCCCN=C(N)N=C(N)N,inactive,–
COC(=O)c1c(C)cc(O)c(C)c1O,inactive,–
CC(C)(C)C(=O)CCc1ccc(Cl)cc1,inactive,–
Cc1ccccc1C#N,inactive,–
CC(C)(C)c1ccc(N)cc1,inactive,–
COc1cc(OC)cc(OC)c1,inactive,–
Cc1ccc(Br)cc1,inactive,–
C=CCON/C(CCC)=C1\C(=O)CC(C)(C)C(C(=O)OC)=C1O,inactive,–

SMILES,outcome,"activity, negative = cytotoxic"
C[C@@H]1CCC[C@H](C)N1CCCC(O)(c1ccccc1)c1ccccn1 (some centres undefined),inactive,–
NNC(=O)OCc1ccccc1,inactive,–
CC(C)(C)c1ccc(C(=O)CCCCl)cc1,inactive,–
C[C@@H](CN1CC(=O)NC(=O)C1)N1CC(=O)NC(=O)C1,inactive,–
CC(C)(O)CCCC1=CCC(C=O)CC1 (centres undefined),inactive,–
O=C(c1ccccc1)c1cccc(O)c1,inactive,–
O=CN1CCCCC1,inactive,–
CN1C(CCl)Nc2cc(Cl)c(S(N)(=O)=O)cc2S1(=O)=O (centres undefined),inactive,–
CCOCCOCCOC(C)=O,inactive,–
Cc1ccc(OC(=O)CC(C)C)cc1,inactive,–
COC(C)(C)CC(C)=O,inactive,–
CCCOc1ccc(C(=O)OCCN(CC)CC)cc1N,inactive,–
CC[N+](C)(CC)CC,inactive,–
Nc1nc(Cl)cc(Cl)n1,inactive,–
O=Cc1ccc(C(=O)O)cc1,inactive,–
O=P(O)(O)C(O)(Cc1cccnc1)P(=O)(O)O,inactive,–
CCCCCCCCC1CO1 (centres undefined),inactive,–
COc1cc2nc(N3CCN(C(=O)C4CCCO4)CC3)nc(N)c2cc1OC (centres undefined),inactive,–
CCCCCCCCCCCCCCCC(=O)OC,inactive,–

# Experiment: qHTS assay to identify small molecule agonists of the endoplasmic reticulum stress response signaling pathway (AID 1159516; active = well fitted activation curve with a large enough effect in the signal ratio in the repeat runs, not every such curve was filed as active; the % refers to the signal ratio)
# Details: ESRE-bla HeLa, ER stress beta-lactamase reporter, 5 h; series mostly up to 61 µM
# Summary of the method: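 Reporter HeLa cells (ESRE-beta-lactamase) underwent 5 hr compound incubation at 37 C and 5% CO2 in quantitative HTS format. Detection followed 2 hr of FRET substrate loading at room temperature.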
SMILES,Potency,activation
CCOC(=O)COc1ccc2c(C)c(CCN(CC)CC)c(=O)oc2c1Cl,inactive,–
CCCCCCC(O)CO (centres undefined),inactive,–
NCC1CCC(C(=O)Oc2ccc(CCC(=O)O)cc2)CC1 (centres undefined),inactive,–
OCCC(F)(F)C(F)(F)C(F)(F)C(F)(F)C(F)(F)C(F)(F)F,inactive,–
CCOC(=O)CC(C(C)=O)C(C)=O,inactive,–
CCCCCCCCOCCC#N,inactive,–
CC(=O)OC/C=C(/C)CCC=C(C)C,inactive,–
CN(C)CCCN(C)C,–,3.45% [at 6.95 µM]
CCCC(=O)C(CC)Sc1ccoc1C (centres undefined),inactive,–
CCCCCCCCCCCBr,inactive,–
Clc1cc(Cl)c(Cl)c(Cl)c1Cl,inactive,–
CCCCN=C(N)N=C(N)N,inactive,–
COC(=O)c1c(C)cc(O)c(C)c1O,inactive,–
CC(C)(C)C(=O)CCc1ccc(Cl)cc1,inactive,–
Cc1ccccc1C#N,inactive,–
CC(C)(C)c1ccc(N)cc1,inactive,–
COc1cc(OC)cc(OC)c1,inactive,–
Cc1ccc(Br)cc1,inactive,–
C=CCON/C(CCC)=C1\C(=O)CC(C)(C)C(C(=O)OC)=C1O,inactive,–

SMILES,Potency,activation
C[C@@H]1CCC[C@H](C)N1CCCC(O)(c1ccccc1)c1ccccn1 (some centres undefined),inactive,–
NNC(=O)OCc1ccccc1,inactive,–
CC(C)(C)c1ccc(C(=O)CCCCl)cc1,inactive,–
C[C@@H](CN1CC(=O)NC(=O)C1)N1CC(=O)NC(=O)C1,inactive,–
CC(C)(O)CCCC1=CCC(C=O)CC1 (centres undefined),inactive,–
O=C(c1ccccc1)c1cccc(O)c1,inactive,–
O=CN1CCCCC1,inactive,–
CN1C(CCl)Nc2cc(Cl)c(S(N)(=O)=O)cc2S1(=O)=O (centres undefined),inactive,–
CCOCCOCCOC(C)=O,inactive,–
Cc1ccc(OC(=O)CC(C)C)cc1,inactive,–
COC(C)(C)CC(C)=O,inactive,–
CCCOc1ccc(C(=O)OCCN(CC)CC)cc1N,inactive,–
CC[N+](C)(CC)CC,inactive,–
Nc1nc(Cl)cc(Cl)n1,inactive,–
O=Cc1ccc(C(=O)O)cc1,inactive,–
O=P(O)(O)C(O)(Cc1cccnc1)P(=O)(O)O,inactive,–
CCCCCCCCC1CO1 (centres undefined),inactive,–
COc1cc2nc(N3CCN(C(=O)C4CCCO4)CC3)nc(N)c2cc1OC (centres undefined),inactive,–
CCCCCCCCCCCCCCCC(=O)OC,inactive,–

# Experiment: qHTS assay to identify small molecule agonists of the endoplasmic reticulum stress response signaling pathway - cell viability counter screen (AID 1159517);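 note: HeLa cells carrying an ER stress response element beta-lactamase reporter; nearly all actives have a fitted effect of over 50% in size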
# Details: ESRE-bla HeLa viability, CellTiter-Glo luminescence, 5 h; series mostly up to 61 µM
# Summary of the method: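 HeLa cells carrying an ESRE-driven beta-lactamase reporter receive compound for 5 hr at 37 C. Cell viability is then gauged with CellTiter-Glo by luminescence, 30 min at room temperature.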
SMILES,outcome,"activity change, negative = cytotoxicity"
CCOC(=O)COc1ccc2c(C)c(CCN(CC)CC)c(=O)oc2c1Cl,inactive,–
CCCCCCC(O)CO (centres undefined),inactive,–
NCC1CCC(C(=O)Oc2ccc(CCC(=O)O)cc2)CC1 (centres undefined),inactive,–
OCCC(F)(F)C(F)(F)C(F)(F)C(F)(F)C(F)(F)C(F)(F)F,inactive,–
CCOC(=O)CC(C(C)=O)C(C)=O,inactive,–
CCCCCCCCOCCC#N,inactive,–
CC(=O)OC/C=C(/C)CCC=C(C)C,inactive,–
CN(C)CCCN(C)C,–,19.8% [at 6.95 µM]
CCCC(=O)C(CC)Sc1ccoc1C (centres undefined),inactive,–
CCCCCCCCCCCBr,inactive,–
Clc1cc(Cl)c(Cl)c(Cl)c1Cl,inactive,–
CCCCN=C(N)N=C(N)N,inactive,–
COC(=O)c1c(C)cc(O)c(C)c1O,inactive,–
CC(C)(C)C(=O)CCc1ccc(Cl)cc1,inactive,–
Cc1ccccc1C#N,inactive,–
CC(C)(C)c1ccc(N)cc1,inactive,–
COc1cc(OC)cc(OC)c1,inactive,–
Cc1ccc(Br)cc1,inactive,–
C=CCON/C(CCC)=C1\C(=O)CC(C)(C)C(C(=O)OC)=C1O,inactive,–

SMILES,outcome,"activity change, negative = cytotoxicity"
C[C@@H]1CCC[C@H](C)N1CCCC(O)(c1ccccc1)c1ccccn1 (some centres undefined),inactive,–
NNC(=O)OCc1ccccc1,inactive,–
CC(C)(C)c1ccc(C(=O)CCCCl)cc1,inactive,–
C[C@@H](CN1CC(=O)NC(=O)C1)N1CC(=O)NC(=O)C1,inactive,–
CC(C)(O)CCCC1=CCC(C=O)CC1 (centres undefined),inactive,–
O=C(c1ccccc1)c1cccc(O)c1,inactive,–
O=CN1CCCCC1,inactive,–
CN1C(CCl)Nc2cc(Cl)c(S(N)(=O)=O)cc2S1(=O)=O (centres undefined),inactive,–
CCOCCOCCOC(C)=O,inactive,–
Cc1ccc(OC(=O)CC(C)C)cc1,inactive,–
COC(C)(C)CC(C)=O,inactive,–
CCCOc1ccc(C(=O)OCCN(CC)CC)cc1N,inactive,–
CC[N+](C)(CC)CC,inactive,–
Nc1nc(Cl)cc(Cl)n1,inactive,–
O=Cc1ccc(C(=O)O)cc1,inactive,–
O=P(O)(O)C(O)(Cc1cccnc1)P(=O)(O)O,inactive,–
CCCCCCCCC1CO1 (centres undefined),inactive,–
COc1cc2nc(N3CCN(C(=O)C4CCCO4)CC3)nc(N)c2cc1OC (centres undefined),inactive,–
CCCCCCCCCCCCCCCC(=O)OC,inactive,–

# Source: PubChem BioAssay (Tox21)
